According to the supplement of paper PMC7866885, “A novel bicyclic 2,4-diaminopyrimidine inhibitor of Streptococcus suis dihydrofolate reductase” (PeerJ, 2021):
± gives the standard deviation.

test system: Streptococcus suis HE06; experiment: percent growth relative to DMSO control; higher = less growth inhibition; settings: 10 µM; incubation time 18 h
Method: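 CLSI broth microdilution: 5x10^4 CFU of Streptococcus suis (strain P1/7 or HE06) incubated with 10 µM Pathogen Box compound in cation-adjusted Mueller Hinton broth, 37 °C, 5% CO2, 18 h. Growth read as OD600 and expressed as percent of the DMSO-treated control (100%); mean ± SD of three independent experiments.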

Row | SMILES | percent growth
1 | CC1(C)OB(O)c2ccc(C3=NOC(c4cc(Cl)c(F)c(Cl)c4)(C(F)(F)F)C3)cc21 (centres undefined) | 15.4 ± 15%
2 | Cc1cc(C2=NOC(c3cc(Cl)c(F)c(Cl)c3)(C(F)(F)F)C2)ccc1C(=O)NCc1ccc2c(c1)C(C)(C)OB2O (centres undefined) | 60.3 ± 9.8%
3 | CC(C)(C)C(O)C(Oc1ccc(-c2ccccc2)cc1)n1cncn1 (centres undefined) | 86.7 ± 8.5%
4 | Cc1nn(C)c(C)c1NS(=O)(=O)c1c(Cl)cc(-c2ccnc(N3CCNCC3)c2)cc1Cl | 94.8 ± 29%
5 | CC1COC(Cn2cncn2)(c2ccc(Oc3ccc(Cl)cc3)cc2Cl)O1 (centres undefined) | 77 ± 5.4%
6 | Nc1c2c(nc3sc4c(c13)CCCC4)CCCC2 | 76.3 ± 20%
7 | O=C1O[C@@H](CO)CN1c1cc(F)c(C2=CCN(Cc3ccccc3)CC2)c(F)c1 | 3.88 ± 0.8%
8 | Cc1nn(Cc2ccccc2)c(Cl)c1C(=O)NC1CCCCCC1 | 107 ± 13%
9 | Cc1cccc(C(=O)Nc2ccnc(N(C)C3CCN(CC(C)C)CC3)c2)c1 | 95.9 ± 30%
10 | CO[C@@H]1CN(c2ccc(C#CC3(O)CN4CCC3CC4)c(Cc3ccccc3)n2)C[C@H]1O (some centres undefined) | 108 ± 2.9%
11 | CO/C=C(/C(=O)OC)c1ccccc1Oc1cc(Oc2ccccc2C#N)ncn1 | 76.8 ± 3.1%
12 | O=C1O[C@@H](COc2ccon2)CN1c1cc(F)c(C2=CCN(Cc3ccccc3)CC2)c(F)c1 | 2.62 ± 3.7%
13 | CCc1nn(C)c(C(=O)NCc2ccc(Oc3ccc(C)cc3)cc2)c1Cl | 82.6 ± 11%
14 | CO/N=C(\C(=O)OC)c1ccccc1CO/N=C(\C)c1cccc(C(F)(F)F)c1 | 102 ± 17%
